Assay results taken from PubChem BioAssay (NCATS).
Records with an inconclusive call do not appear. The source made the active and inactive calls. Unless noted, the rule behind the calls is not given here.

Key:
[1] = qHTS Assay for Identifying Gametocytocidal Compounds (AID 743244; active = well fitted curve in the direction sought with a large enough effect; an effect the other way counts as inactive or inconclusive; note: potency is the fitted concentration of half-maximal effect;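 for max response: % is set by controls: 0 for no effect and ±100 for the full control effect; actives lower the fluorescent signal which means gametocytes are killed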); conditions: P. falciparum 3D7 stage III-V gametocytes, alamarBlue, 72 h; max response: stronger effect = lower value
Method in brief: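 Fluorescence at Ex 525/Em 598 nm, recorded 24 h after alamarBlue addition, reports residual metabolic activity of 3D7 gametocytes (stages III–V) following 72 h compound exposure at 37 °C, 5% CO2.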

[2] = qHTS profiling for inhibitors of Plasmodium falciparum (3D7) proliferation (AID 743322);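 note: infected erythrocytes exposed to compound for 72 h before lysis; 100% = DMSO vehicle wells and 0% = 0.29 µM artemisinin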; conditions: P. falciparum 3D7 proliferation; at 28.7 µM (top of the series)
Method in brief: (§1)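 Parasite DNA was quantified by SYBR Green I fluorescence (ex 485, em 535 nm) after overnight lysis in saponin/Triton buffer at room temperature. Cultures at 0.3% parasitemia and 2.5% hematocrit were first exposed to compound for 72 h at 37 C; signals were normalised to artemisinin (0.29 uM) and vehicle wells.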

[3] = qHTS profiling for inhibitors of Plasmodium falciparum (DD2) proliferation (AID 743323); conditions: lower = more inhibition; at 28.7 µM (top of the series)
Method in brief: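 Parasite DNA quantified by SYBR Green fluorescence (ex 485, em 535 nm) after saponin/Triton lysis and overnight dark incubation. Cultures: 0.3% parasitemia, 2.5% hematocrit, 72 h, 37 C; data scaled between DMSO and 0.29 uM artemisinin.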

[4] = qHTS profiling of the MIPE4 collection as inhibitors of Plasmodium falciparum (3D7) proliferation (AID 743344);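 note: scaled between DMSO vehicle wells and 0.29 µM artemisinin as full inhibition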; conditions: P. falciparum 3D7 in erythrocytes, SYBR Green DNA fluorescence, 72 h; at 28.5 µM (top of the series) unless noted
Method in brief: as §1

[5] = qHTS profiling of the MIPE4 collection as inhibitors of Plasmodium falciparum (DD2) proliferation (AID 743345); conditions: P. falciparum Dd2 in erythrocytes, SYBR Green DNA, 72 h; at 28.5 µM (top of the series) unless noted
Method in brief: as §1

[6] = qHTS profiling of the MIPE4 collection as inhibitors of Plasmodium falciparum (DD2) proliferation (Rep 2) (AID 743346); conditions: P. falciparum Dd2 in erythrocytes, SYBR Green DNA, 72 h; at 28.5 µM (top of the series) unless noted
Method in brief: as §1

[7] = qHTS profiling of the MIPE4 collection as inhibitors of Plasmodium falciparum (HB3) proliferation (AID 743347);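 note: plate controls were DMSO vehicle wells for no effect and artemisinin wells for full effect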; conditions: P. falciparum HB3 in erythrocytes, SYBR Green DNA, 72 h; at 28.5 µM (top of the series) unless noted
Method in brief: as §1

[8] = High-throughput drug toxicity screening in the BPDCN cell line Gen2.2 (AID 1224824); conditions: Gen2.2 BPDCN cells; at 45.8 µM (top of the series) unless noted;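 note: cells exposed to compounds for 48 h before reading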
Method in brief: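 Gen2.2 cells, 500 per well in phenol red-free RPMI with 10% FBS, exposed to compounds 48 h at 37 C, 5% CO2; viability by CellTiter-Glo luminescence. Percent activity scaled to DMSO (100%) and 9.2 uM bortezomib final (0%).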

[9] = High-throughput drug toxicity screening in the BPDCN cell line Cal-1 (AID 1224825); conditions: Cal-1 BPDCN cell viability, qHTS; at 45.8 µM (top of the series) unless noted
Method in brief: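 CellTiter-Glo luminescence after 48 h compound exposure; percent activity scaled with DMSO as 100% and bortezomib (9.2 uM final) as 0%. Cal-1 cells seeded at 500/well in RPMI, 10% FBS, no phenol red.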

[10] = qHTS profiling for inhibitors of Plasmodium falciparum (HB3) proliferation (AID 743324; active = well fitted curve in the direction sought with a large enough effect; an effect the other way counts as inactive or inconclusive;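 note: 100% = DMSO vehicle wells and 0% = artemisinin-treated control wells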); conditions: Plasmodium falciparum HB3 blood-stage proliferation; at 28.7 µM (top of the series)
Method in brief: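 SYBR Green fluorescence (485 ex/535 em) of lysed cultures, incubated overnight at room temperature in the dark, quantifies parasite DNA. Infected erythrocytes at 0.3% parasitemia and 2.5% hematocrit were exposed 72 h; values normalized to DMSO and 0.29 uM artemisinin controls.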

Row | Compound | Potency [1] | remaining parasite growth % (stronger effect = lower value) [2] | activity, percent of control [3] | parasite growth, % of DMSO control [4] | parasite growth remaining, % of DMSO control (lower = more inhibition) [5] | parasite growth, % of control (lower = inhibition) [6] | growth, % of control [7] | cell viability, % of control (lower = more cytotoxic) [8] | viability (% of control) [9] | remaining proliferation (% of control), lower = more inhibition [10] | max response [1]
1 | C=CCn1c(=O)c2cnc(Nc3ccc(N4CCN(C)CC4)cc3)nc2n1-c1cccc(C(C)(C)O)n1 | 3.32 µM (active) | 11.1% | 6.29% | 13.4% | 13.2% | 21.2% | 16.5% | 169% | 16.4% |  | 
2 | COc1cc2c(Oc3ccc(NC(=O)C4(C(=O)Nc5ccc(F)cc5)CC4)cc3F)ccnc2cc1OCCCN1CCOCC1 | 18.7 µM (active) | -2.01% | -0.633% |  |  | 20.2% | 8.86% | 10.2% | 4.49% | -0.88% | 
3 | CC[C@@H]1C(=O)N(C)c2cnc(Nc3ccc(C(=O)NC4CCC(N5CCN(CC6CC6)CC5)CC4)cc3OC)nc2N1C(C)C (some centres not stated) | 7.43 µM (active) | -0.343% | 1.64% | 4.79% |  |  | 6.88% | 2.88% | 3.23% |  | 
4 | COc1cc(C(=O)NS(=O)(=O)c2ccccc2C)ccc1Cc1cn(C)c2ccc(NC(=O)OC3CCCC3)cc12 |  |  |  | 5.96% | 7.78% |  | 7.01% | 13% | 4.45% |  | 2.7% (inactive)
5 | Cc1[nH]c2ccccc2c1CCNCc1ccc(C=CC(=O)NO)cc1 | 1.18 µM (active) | -0.764% | -0.223% |  | 7.14% | 6.72% | 2.36% | 7.87% | 7.62% | -0.887% | 
6 | CC(=O)SC[C@@H](C)C(=O)N1CCC[C@H]1C(=O)N[C@@H](Cc1ccccc1)C(=O)O |  | 106% | 103% | 100% | 102% | 69.5% | 111% | 132% | 123% |  | 7.13% (inactive)
7 | NC(=O)Nc1cc(-c2cccc(F)c2)sc1C(=O)N[C@H]1CCCNC1 | 18.7 µM (active) | -0.937% | 5.1% |  |  |  | 6.42% | 7.53% | 4.12% | 0.699% | 
8 | CCC[C@H](NC(=O)C(C#N)=Cc1cccc(Br)n1)c1ccccc1 |  | 26.8% | 23.2% | 11.6% | 6.9% | 17.5% | 4.55% | 15.9% | 4.33% | 14.8% | 
9 | COC(=O)c1ccc2c(C(=Nc3ccc(N(C)C(=O)CN4CCN(C)CC4)cc3)c3ccccc3)c(O)[nH]c2c1 |  | 0.245% | 0.784% | 6.36% | 6.24% | 13.4% | 5.35% | 213% | 71.4% | 0.135% | 
10 | C[C@]12CC[C@H](O)CC1=CCC1C2CC[C@]2(C)C(n3cnc4ccccc43)=CCC12 (some centres not stated) |  |  |  | 6.89% | 72.8% | 21.9% | 9.11% | 109% | 91.9% |  | 
11 | Cc1cn(-c2cc(NC(=O)c3ccc(C)c(Nc4nccc(-c5cccnc5)n4)c3)cc(C(F)(F)F)c2)cn1 |  | 3.06% | 12.7% | 6.31% | 8.07% |  | 7.2% | 231% | 101% | 2.94% | 
